Results as given in PubChem BioAssay (EPA / NIEHS).
Records with an inconclusive call do not appear. Calls of active or inactive are those of the source. How the source made its calls, unless noted: active means hit-call score of the fitted dose curve at least 0.9, where 1 is the maximum; inactive means score below 0.9.

Assays:
[1] = target: Paired box protein Pax-6 (Homo sapiens) (UniProt P26367); experiment: ATG_Pax6_CIS: Attagene CIS-FACTORIAL HepG2 Assay for human Paired Box 6 (PAX6) (AID 2282956); settings: HepG2 CIS-FACTORIAL PAX6 reporter transcription, RNA readout; actives raise or lower the signal
In short: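 Transient MRTU transfection of HepG2 → compound exposure 24 h → TriZol RNA, oligo(dT) RT → PCR, 6-FAM primer extension, HpaI cut → capillary electrophoresis; activity fitted both directions against DMSO.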

[2] = ATG_PXRE_CIS: Attagene CIS-FACTORIAL HepG2 Assay for human Pregnane X Receptor Element (PXRE) (AID 2282957); settings: HepG2 Attagene CIS-FACTORIAL PXRE reporter, mRNA; actives raise or lower the signal
In short: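 Transfect HepG2 with MRTUs (cis promoter elements); dose chemical, incubate 24 h; isolate RNA, RT with oligo(dT), PCR, 6-FAM label, HpaI cut, CE. Gain/loss fit vs DMSO.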

[3] = ATG_PPRE_CIS: Attagene CIS-FACTORIAL HepG2 Assay for human Peroxisome Proliferator-activated Response Element (PPRE) (AID 2282958); settings: HepG2 PPRE cis-element reporter, Attagene transcription factor profiling; actives raise or lower the signal
In short: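 Cells are first transfected transiently with the multiplexed reporter library, then dosed for 24 h. Total RNA is reverse-transcribed, amplified, fluorescently end-labeled and HpaI-cut before capillary electrophoresis; activity is fitted bidirectionally against DMSO controls.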

[4] = ATG_RORE_CIS: Attagene CIS-FACTORIAL HepG2 Assay for human RAR-related Orphan Receptor Element (RORE) (AID 2282959); settings: HepG2 Attagene cis-factorial RORE reporter, mRNA; actives raise or lower the signal
In short: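 Cells were HepG2 carrying transfected cis-regulated reporter constructs, dosed for 24 hours. Total RNA was reverse-transcribed and reporter cDNA amplified, fluorescently labeled and sized by capillary electrophoresis. Activity was fitted bidirectionally relative to DMSO.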

[5] = ATG_Sox_CIS: Attagene CIS-FACTORIAL HepG2 Assay for human SRY-box transcription factor (SOX) (AID 2282960); settings: HepG2 Attagene cis-factorial SOX reporter, mRNA; actives raise or lower the signal
In short: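 Transient MRTU transfection of HepG2; 24 h compound incubation; TriZol RNA, oligo(dT) RT, PCR, 6-FAM primer extension, HpaI cut, CE. Bidirectional fit, DMSO = baseline.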

[6] = target: Transcription factor Sp1 (Homo sapiens) (UniProt P08047); experiment: ATG_Sp1_CIS: Attagene CIS-FACTORIAL HepG2 Assay for human Specificity Protein 1 (Sp1) (AID 2282961); settings: HepG2 Sp1 cis-reporter transcription, actives raise or lower the signal
In short: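 Endogenous Sp1 activity was gauged in human liver HepG2 cells bearing transfected reporter units under a cis-regulating promoter. After 24 h dosing, reporter mRNA was quantified by RT-PCR with capillary electrophoresis, and activity fitted bidirectionally versus DMSO.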

[7] = ATG_SREBP_CIS: Attagene CIS-FACTORIAL HepG2 Assay for human Sterol Regulatory Element Binding (SREBP) (AID 2282962); settings: HepG2 Attagene cis-factorial SREBP reporter, mRNA; actives raise or lower the signal
In short: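 Transfected HepG2 (cis-regulated reporter library, endogenous TFs) → compound 24 h → total RNA → oligo(dT) RT → reporter-specific PCR → FAM primer extension, HpaI cut → CE fluorescence. Fit bidirectional vs DMSO.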

[8] = target: Signal transducer and activator of transcription 3 (Homo sapiens) (UniProt P40763); experiment: ATG_STAT3_CIS: Attagene CIS-FACTORIAL HepG2 Assay for human Signal Transducer and Activator of Transcription 3 (STAT3) (AID 2282963); settings: HepG2, Attagene cis-factorial STAT3 reporter transcription; actives raise or lower the signal
In short: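 HepG2 cells transiently transfected with cis-element-driven multiple reporter transcription units; after 24 h chemical exposure, reporter mRNA measured by RT-PCR, 6-FAM primer-extension labelling, HpaI digestion and capillary electrophoresis. Bidirectional fitting versus DMSO baseline.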

[9] = ATG_TA_CIS: Attagene CIS-FACTORIAL HepG2 Assay for human TA Basal Promoter (AID 2282964); settings: HepG2 Attagene CIS-factorial TA basal promoter reporter; actives raise or lower the signal
In short: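 Cis-factorial format in HepG2: reporters report endogenous factors, not chimeric Gal4 fusions. After 24 h treatment, reporter transcripts were measured by RT-PCR-capillary electrophoresis fluorescence, analysed bidirectionally versus DMSO.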

[10] = ATG_TAL_CIS: Attagene CIS-FACTORIAL HepG2 Assay for human TAL Basal Promoter (AID 2282966); settings: HepG2 Attagene cis-factorial TAL promoter reporter; actives raise or lower the signal;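 further: background control endpoint measuring basal TAL promoter reporter mRNA not a specific factor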
In short: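 Fluorescence of labelled reporter cDNA fragments, resolved by capillary electrophoresis, gave the readout. Human HepG2 liver cells carried transiently transfected cis-element reporter units and were treated for 24 hours; activity was fitted bidirectionally against DMSO.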

[11] = ATG_TGFb_CIS: Attagene CIS-FACTORIAL HepG2 Assay for human Transforming Growth Factor (TGF) (AID 2282967); settings: HepG2 Attagene CIS TGFb reporter, mRNA transcription; actives raise or lower the signal
In short: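 Multiplexed cis-reporter HepG2 system, 24 h treatment; mRNA induction read by fluorescence after RT-PCR and CE; DMSO negative control, bidirectional curve fitting.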

[12] = ATG_VDRE_CIS: Attagene CIS-FACTORIAL HepG2 Assay for human Vitamin D Receptor Element (VDRE) (AID 2282968); settings: HepG2 VDRE cis-reporter transcription, actives raise or lower the signal
In short: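 HepG2 cells transiently transfected with cis-element reporter units, dosed 24 h; reporter mRNA measured by RT-PCR, 6-FAM labeling, HpaI digestion and capillary electrophoresis. Activity fitted bidirectionally against DMSO baseline.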

[13] = target: Steroid hormone receptor ERR1 (Homo sapiens) (UniProt P11474); experiment: ATG_ERRa_TRANS: Attagene TRANS-FACTORIAL HepG2 Assay for human Estrogen-Related Receptor alpha (ERRa) (AID 2282971; active means hit-call score of the fitted dose curve at least 0.9, where 1 is the maximum); settings: HepG2 Attagene TRANS reporter, ERRa transactivation
In short: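 Reporter transcript induction was quantified by RT-PCR and capillary electrophoresis of FAM-labelled, HpaI-cut products after 24 h treatment of HepG2 cells carrying transiently transfected GAL4-UAS reporter units and an exogenous ERRa-Gal4 fusion; activity scored as increase over DMSO.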

[14] = target: X-box-binding protein 1 (Homo sapiens) (UniProt P17861); experiment: ATG_Xbp1_CIS: Attagene CIS-FACTORIAL HepG2 Assay for human X-box Binding Protein 1 (XBP1) (AID 2282972); settings: HepG2 XBP1 cis-element reporter, Attagene multiplex; actives raise or lower the signal
In short: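 HepG2, transient MRTU transfection (cis-promoter driven), 24 h compound exposure. Total RNA → oligo(dT) RT → PCR → 6-FAM labeling → HpaI cut → CE. Bidirectional fit vs DMSO.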

[15] = target: Estrogen-related receptor gamma (Homo sapiens) (UniProt P62508); experiment: ATG_ERRg_TRANS: Attagene TRANS-FACTORIAL HepG2 Assay for human Estrogen-Related Receptor gamma (ERRg) (AID 2282977; active means hit-call score of the fitted dose curve at least 0.9, where 1 is the maximum;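 further: hits increase reporter signal over DMSO so potencies reflect activators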); settings: HepG2 Attagene TRANS reporter, ERRg transactivation
In short: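 HepG2 cells transiently transfected with multiplexed GAL4-UAS reporter units and chimeric NR-Gal4 constructs were exposed to test chemicals for 24 h. Reporter mRNA was measured by RT-PCR, 6-FAM primer extension, HpaI digestion and capillary electrophoresis; gain-of-signal versus DMSO.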

[16] = target: Glucocorticoid receptor (Homo sapiens) (UniProt P04150); experiment: ATG_GR_TRANS: Attagene TRANS-FACTORIAL HepG2 Assay for human Glucocorticoid Receptor (GR) (AID 2282978; active means hit-call score of the fitted dose curve at least 0.9, where 1 is the maximum;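 further: activators score as hits since higher reporter transcript over DMSO is fitted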); settings: HepG2 Attagene TRANS GR reporter, mRNA transcription
In short: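 In this trans-factorial format, exogenous NR-GAL4 chimeric proteins in transfected HepG2 cells regulate GAL4-UAS reporter transcription. After 24 h treatment, reporter mRNA induction relative to DMSO is read by RT-PCR and capillary electrophoresis.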

[17] = ATG_TCF_b_cat_CIS: Attagene CIS-FACTORIAL HepG2 Assay for human T-Cell-Factor with beta-catenin (TCF/b-cat) (AID 2282965); settings: HepG2 TCF/beta-catenin cis-reporter transcription, actives raise or lower the signal
In short: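 HepG2 cells transiently transfected with multiple cis-promoter-regulated reporter transcription units, so endogenous transcription factor activity is measured. Reporter mRNA read 24 hours after dosing by RT-PCR, fluorescent labelling and capillary electrophoresis; bidirectional fitting against DMSO.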

[18] = target: Nuclear receptor subfamily 1 group I member 3 (Homo sapiens) (UniProt Q14994); experiment: ATG_CAR_TRANS: Attagene TRANS-FACTORIAL HepG2 Assay for human Constitutive Androstane Receptor (CAR) (AID 2282969; active means hit-call score of the fitted dose curve at least 0.9, where 1 is the maximum;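 further: activators raise reporter mRNA above DMSO so AC50 marks induction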); settings: HepG2 Attagene TRANS-FACTORIAL CAR reporter
In short: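 HepG2 cells transiently transfected with multiplexed GAL4-UAS reporter units expressing chimeric NR-Gal4 proteins; compound exposure 24 h. Reporter mRNA measured by RT-PCR, 6-FAM labelling, HpaI digestion and capillary electrophoresis; gain-of-signal fitted against DMSO baseline.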

[19] = ATG_M_19_TRANS: Attagene TRANS-FACTORIAL HepG2 Assay for M19 Transcription Factor (Internal Marker) (AID 2282974; active means hit-call score of the fitted dose curve at least 0.9, where 1 is the maximum); settings: HepG2 Attagene TRANS-FACTORIAL M19 internal marker reporter
In short: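 Cells: human HepG2, transiently transfected with multiplexed reporter transcription units. Exposure: 24 h. Detection: RT-PCR of reporter mRNA with capillary electrophoresis. Analysis: gain-of-signal vs DMSO.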

Measured: AC50

Chain of Glucocorticoid receptor (Homo sapiens) (P04150 whole entry, looked up, the tested form may be a part): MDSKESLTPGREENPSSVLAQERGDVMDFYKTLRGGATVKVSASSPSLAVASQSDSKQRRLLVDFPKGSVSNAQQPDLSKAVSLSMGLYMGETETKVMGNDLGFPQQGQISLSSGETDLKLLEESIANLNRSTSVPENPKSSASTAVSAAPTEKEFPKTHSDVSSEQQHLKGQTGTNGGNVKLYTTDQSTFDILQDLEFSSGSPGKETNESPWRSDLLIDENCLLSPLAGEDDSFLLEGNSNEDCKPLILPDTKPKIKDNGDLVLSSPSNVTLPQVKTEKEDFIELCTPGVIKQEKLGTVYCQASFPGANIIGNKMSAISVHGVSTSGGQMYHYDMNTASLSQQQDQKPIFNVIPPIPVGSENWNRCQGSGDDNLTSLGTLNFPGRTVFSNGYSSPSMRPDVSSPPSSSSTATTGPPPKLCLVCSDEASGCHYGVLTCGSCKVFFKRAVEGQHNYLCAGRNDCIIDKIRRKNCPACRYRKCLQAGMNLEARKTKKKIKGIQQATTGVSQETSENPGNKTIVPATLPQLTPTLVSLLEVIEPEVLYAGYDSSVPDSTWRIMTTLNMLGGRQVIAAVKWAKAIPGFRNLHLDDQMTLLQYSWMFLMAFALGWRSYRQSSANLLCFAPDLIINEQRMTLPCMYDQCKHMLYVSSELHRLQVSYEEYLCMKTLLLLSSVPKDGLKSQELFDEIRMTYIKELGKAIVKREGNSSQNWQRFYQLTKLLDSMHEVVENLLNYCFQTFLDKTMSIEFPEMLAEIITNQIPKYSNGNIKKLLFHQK
Chain of Paired box protein Pax-6 (Homo sapiens) (P26367 whole entry, looked up): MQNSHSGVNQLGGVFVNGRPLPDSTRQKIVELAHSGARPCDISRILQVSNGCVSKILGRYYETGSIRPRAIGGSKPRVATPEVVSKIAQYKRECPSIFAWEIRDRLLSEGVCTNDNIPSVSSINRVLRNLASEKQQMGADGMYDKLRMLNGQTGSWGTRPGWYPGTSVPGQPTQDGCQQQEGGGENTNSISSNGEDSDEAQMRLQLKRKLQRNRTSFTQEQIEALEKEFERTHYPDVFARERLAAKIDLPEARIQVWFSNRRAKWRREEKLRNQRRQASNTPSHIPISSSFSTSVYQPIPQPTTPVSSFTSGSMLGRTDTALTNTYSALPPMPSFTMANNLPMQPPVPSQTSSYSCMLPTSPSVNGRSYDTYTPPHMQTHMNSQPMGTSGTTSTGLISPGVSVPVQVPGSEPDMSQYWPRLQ
Chain of Signal transducer and activator of transcription 3 (Homo sapiens) (P40763 whole entry, looked up): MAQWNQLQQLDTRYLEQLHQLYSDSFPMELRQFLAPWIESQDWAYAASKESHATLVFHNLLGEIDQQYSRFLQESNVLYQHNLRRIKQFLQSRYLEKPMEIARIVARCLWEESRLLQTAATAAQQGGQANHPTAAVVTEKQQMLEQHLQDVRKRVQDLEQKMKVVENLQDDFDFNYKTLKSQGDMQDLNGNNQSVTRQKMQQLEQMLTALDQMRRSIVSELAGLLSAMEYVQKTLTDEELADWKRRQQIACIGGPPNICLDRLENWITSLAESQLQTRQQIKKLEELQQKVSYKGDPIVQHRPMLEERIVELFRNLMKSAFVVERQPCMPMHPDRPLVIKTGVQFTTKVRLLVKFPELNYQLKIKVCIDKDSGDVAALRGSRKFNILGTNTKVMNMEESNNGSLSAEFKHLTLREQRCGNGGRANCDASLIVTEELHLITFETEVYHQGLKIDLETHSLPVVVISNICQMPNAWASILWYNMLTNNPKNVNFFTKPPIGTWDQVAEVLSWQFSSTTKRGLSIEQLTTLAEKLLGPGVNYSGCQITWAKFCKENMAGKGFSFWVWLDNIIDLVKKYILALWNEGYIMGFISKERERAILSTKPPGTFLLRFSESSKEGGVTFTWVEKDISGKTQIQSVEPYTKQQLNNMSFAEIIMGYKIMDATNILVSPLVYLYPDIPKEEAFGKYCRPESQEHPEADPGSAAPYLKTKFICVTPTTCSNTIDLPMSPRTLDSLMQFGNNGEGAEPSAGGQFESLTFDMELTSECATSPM
Chain of X-box-binding protein 1 (Homo sapiens) (P17861 whole entry, looked up): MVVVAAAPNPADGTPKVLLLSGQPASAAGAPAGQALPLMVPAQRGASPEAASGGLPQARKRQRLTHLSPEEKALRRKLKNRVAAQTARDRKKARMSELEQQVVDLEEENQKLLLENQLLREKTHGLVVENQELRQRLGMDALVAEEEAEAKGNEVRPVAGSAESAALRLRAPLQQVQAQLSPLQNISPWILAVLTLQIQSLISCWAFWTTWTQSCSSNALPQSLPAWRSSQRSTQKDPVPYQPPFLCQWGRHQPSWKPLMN
Chain of Transcription factor Sp1 (Homo sapiens) (P08047 whole entry, looked up): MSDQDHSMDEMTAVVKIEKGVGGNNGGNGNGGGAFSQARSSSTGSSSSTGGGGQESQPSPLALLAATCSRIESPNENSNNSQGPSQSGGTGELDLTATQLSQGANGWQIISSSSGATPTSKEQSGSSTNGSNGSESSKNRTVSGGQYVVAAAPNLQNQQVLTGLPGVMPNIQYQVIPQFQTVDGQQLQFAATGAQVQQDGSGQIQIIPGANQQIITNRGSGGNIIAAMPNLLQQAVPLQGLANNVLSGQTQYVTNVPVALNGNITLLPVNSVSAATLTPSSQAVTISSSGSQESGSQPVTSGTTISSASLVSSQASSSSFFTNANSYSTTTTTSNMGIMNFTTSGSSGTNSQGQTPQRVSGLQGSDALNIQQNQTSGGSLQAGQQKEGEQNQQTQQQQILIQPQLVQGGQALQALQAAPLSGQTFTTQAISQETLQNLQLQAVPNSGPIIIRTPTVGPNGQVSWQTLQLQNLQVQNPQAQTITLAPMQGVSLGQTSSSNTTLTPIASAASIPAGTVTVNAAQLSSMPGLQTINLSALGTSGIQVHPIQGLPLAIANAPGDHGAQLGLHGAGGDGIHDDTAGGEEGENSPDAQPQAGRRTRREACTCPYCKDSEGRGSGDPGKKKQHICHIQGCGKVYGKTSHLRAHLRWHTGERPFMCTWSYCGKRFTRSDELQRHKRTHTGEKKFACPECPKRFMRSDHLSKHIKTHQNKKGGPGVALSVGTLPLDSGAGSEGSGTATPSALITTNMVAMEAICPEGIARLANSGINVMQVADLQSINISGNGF
Chain of Steroid hormone receptor ERR1 (Homo sapiens) (P11474 whole entry, looked up, the tested form may be a part): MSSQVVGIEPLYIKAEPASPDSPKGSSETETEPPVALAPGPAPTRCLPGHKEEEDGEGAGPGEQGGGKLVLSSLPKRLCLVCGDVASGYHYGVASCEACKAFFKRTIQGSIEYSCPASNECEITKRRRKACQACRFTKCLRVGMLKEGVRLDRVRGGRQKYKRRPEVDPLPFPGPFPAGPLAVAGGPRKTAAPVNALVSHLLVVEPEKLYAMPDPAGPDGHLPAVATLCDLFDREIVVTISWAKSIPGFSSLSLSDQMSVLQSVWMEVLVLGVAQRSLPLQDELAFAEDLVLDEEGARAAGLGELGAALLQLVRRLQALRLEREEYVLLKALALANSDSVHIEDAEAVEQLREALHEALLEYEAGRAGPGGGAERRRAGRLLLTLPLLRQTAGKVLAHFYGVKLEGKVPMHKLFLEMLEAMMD
Chain of Estrogen-related receptor gamma (Homo sapiens) (P62508 whole entry, looked up, the tested form may be a part): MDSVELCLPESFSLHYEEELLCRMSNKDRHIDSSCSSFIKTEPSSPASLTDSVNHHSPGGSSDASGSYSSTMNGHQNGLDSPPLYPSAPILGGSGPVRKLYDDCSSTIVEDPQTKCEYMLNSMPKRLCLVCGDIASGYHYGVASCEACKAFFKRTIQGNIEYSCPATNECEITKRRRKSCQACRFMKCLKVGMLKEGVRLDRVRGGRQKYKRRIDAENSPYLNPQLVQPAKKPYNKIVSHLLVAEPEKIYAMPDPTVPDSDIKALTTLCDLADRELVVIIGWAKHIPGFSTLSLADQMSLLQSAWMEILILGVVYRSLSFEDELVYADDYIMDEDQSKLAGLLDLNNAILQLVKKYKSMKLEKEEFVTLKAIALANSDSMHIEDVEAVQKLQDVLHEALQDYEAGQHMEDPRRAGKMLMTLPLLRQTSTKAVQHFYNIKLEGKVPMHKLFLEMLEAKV
Chain of Nuclear receptor subfamily 1 group I member 3 (Homo sapiens) (Q14994 whole entry, looked up, the tested form may be a part): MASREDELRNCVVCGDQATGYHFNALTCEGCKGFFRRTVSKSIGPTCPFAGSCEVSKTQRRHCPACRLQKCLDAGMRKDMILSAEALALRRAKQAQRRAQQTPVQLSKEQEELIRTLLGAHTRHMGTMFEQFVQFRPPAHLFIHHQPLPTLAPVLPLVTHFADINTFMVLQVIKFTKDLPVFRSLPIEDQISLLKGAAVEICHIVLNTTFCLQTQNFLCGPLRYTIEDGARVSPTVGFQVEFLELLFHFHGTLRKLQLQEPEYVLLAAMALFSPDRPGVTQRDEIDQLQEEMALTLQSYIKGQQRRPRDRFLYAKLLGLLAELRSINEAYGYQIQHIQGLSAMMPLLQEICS

CC[C@H]1CC[C@H](NCc2cc3c(cc2OC)[C@H]2C[C@H]2C(=O)N3C)[C@H](c2ccccc2)N1
active: [2] 4.91 µM | [3] 75.6 µM | [6] 47.5 µM | [7] 36.6 µM | [12] 33.2 µM | [14] 96.6 µM
not listed: [17] | [18] | [19]
inactive: all other assays above

CNCc1ccc(NC(=O)c2c[nH]c3c2C(=O)CCC3)cc1
active: [17] 24.1 µM
not listed: [4]
inactive: all other assays above

CCCCCCCCO
not listed: [13] | [15] | [17] | [18]
inactive: all other assays above
